Measured values published in PubChem BioAssay (Tox21).
Results filed as inconclusive are left out. Activity calls are given as the source filed them. Unless noted, the call rests on the fitted dose curve; in most records, active means well fitted curve in the direction sought with a large enough effect in the repeat runs; inconclusive means weak or mixed curves; inactive means no such curve, though single readings can be large; an effect the other way counts as inactive or inconclusive.

Legend:
[1] = qHTS assay to identify small molecule agonists of H2AX (AID 1224845; active means well fitted activation curve with a large enough effect in the signal ratio in the repeat runs, not every such curve was filed as active; the % refers to the signal ratio)
Summary of the method: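 Phospho-H2AX Ser139 measured by HTRF (ex 320 nm; em 665 and 620 nm) after 24 hr antibody incubation. Compounds, 15 concentrations, 0.76% DMSO, were applied to CHO-K1 cells for 3hr at 37C before lysis.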

[2] = qHTS assay to identify small molecule agonists of the hypoxia (HIF-1) signaling pathway (AID 1224846; active means well fitted activation curve with a large enough effect in the signal ratio in the repeat runs, not every such curve was filed as active; the % refers to the signal ratio)
Summary of the method: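 Agonist mode reporter screen. ME-180 cells stably expressing bla under HRE control received test compounds in DMSO for 17 hrs (37C, 5% CO2), and beta-lactamase activity was then detected with the CCF4-AM FRET substrate.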

[3] = qHTS assay to identify small molecule agonists of H2AX - cell viability counter screen (AID 1224847; calls by dose curve; further: nearly all actives have a fitted effect of over 30% in size; further: potency means the concentration at half of the fitted maximal effect; on activity change, negative = cytotoxicity: top concentration of the series differs between compounds)
Summary of the method: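 Wild-type CHO-K1 cells (10% FBS medium) were plated overnight at 37C, exposed to compounds at 15 concentrations for 3 hr at 37C (0.76% DMSO final), and viability was read as CellTiter-Glo luminescence after 30 min at room temperature.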

[4] = qHTS RealTime-Glo MT Cell Viability Assay in HepG2 cells - 24 hour (AID 1224867); further: nearly all actives have a fitted effect of over 50% in size
Summary of the method: (§1)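 Compound treatment began 5 h after plating HepG2 cells (600/well) with NanoLuc luciferase and prosubstrate. Plates stayed at 37 C for 40 h; luminescence was captured at six time points, 0 h through 40 h.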

[5] = A CellTox Green Cytotoxicity Assay to monitor cytotoxicity in HEK293 cells - 0 hour (AID 1224869); further: nearly all actives have a fitted effect of over 50% in size
Summary of the method: (§2)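 Dead-cell fluorescence measured kinetically: asymmetric cyanine dye, HEK293, 600 cells/well, 5 h settle, 23 nL cpd/DMSO, 37 C, reads 0–40 h every 8 h.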

[6] = qHTS RealTime-Glo MT Cell Viability Assay in HepG2 cells - 40 hour (AID 1224870); further: nearly all actives have a fitted effect of over 50% in size
Summary of the method: (§3)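 Real-time viability: cells seeded at 600 per well together with NanoLuc and cell-permeant prosubstrate, compounds added after 5 h incubation. Luminescence tracked at 0, 8, 16, 24, 32 and 40 h of exposure.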

[7] = A CellTox Green Cytotoxicity Assay to monitor cytotoxicity in HEK293 cells - 40 hour (AID 1224871); further: nearly all actives have a fitted effect of over 45% in size; further: potency means the concentration at half of the fitted maximal effect
Summary of the method: as §2

[8] = qHTS RealTime-Glo MT Cell Viability Assay in HepG2 cells - 8 hour (AID 1224873); further: nearly all actives have a fitted effect of over 55% in size
Summary of the method: as §3

[9] = A CellTox Green Cytotoxicity Assay to monitor cytotoxicity in HEK293 cells - 24 hour (AID 1224875); further: nearly all actives have a fitted effect of over 45% in size; further: potency means the concentration at half of the fitted maximal effect
Summary of the method: as §2

[10] = A CellTox Green Cytotoxicity Assay to monitor cytotoxicity in HepG2 cells - 16 hour (AID 1224876); further: nearly all actives have a fitted effect of over 45% in size
Summary of the method: (§4)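 First, HepG2 cells (600/well) mixed with reagent were plated; second, after 5 h at 37 C they received compounds via pintool; third, fluorescence was measured at 0 h through 40 h at 8 h intervals.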

[11] = qHTS RealTime-Glo MT Cell Viability Assay in HepG2 cells - 32 hour (AID 1224877); further: nearly all actives have a fitted effect of over 55% in size
Summary of the method: as §1

[12] = A CellTox Green Cytotoxicity Assay to monitor cytotoxicity in HepG2 cells - 24 hour (AID 1224878); further: nearly all actives have a fitted effect of over 45% in size; further: potency means the concentration at half of the fitted maximal effect
Summary of the method: as §4

[13] = A CellTox Green Cytotoxicity Assay to monitor cytotoxicity in HepG2 cells - 40 hour (AID 1224879); further: nearly all actives have a fitted effect of over 40% in size; further: potency means the concentration at half of the fitted maximal effect
Summary of the method: as §4

[14] = qHTS RealTime-Glo MT Cell Viability Assay in HEK293 cells - 0 hour (AID 1224880); further: nearly all actives have a fitted effect of over 45% in size; further: potency means the concentration at half of the fitted maximal effect; on activity change, negative = cytotoxicity: top concentration of the series differs between compounds
Summary of the method: (§5)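 600 HEK293 cells per well, dispensed already mixed with RealTime-Glo MT reagents. Compound dosing came 5 h later. The same wells were read for luminescence at 0, 8, 16, 24, 32 and 40 h of exposure at 37 C.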

[15] = A CellTox Green Cytotoxicity Assay to monitor cytotoxicity in HEK293 cells - 32 hour (AID 1224881); further: nearly all actives have a fitted effect of over 40% in size; further: potency means the concentration at half of the fitted maximal effect
Summary of the method: as §2

[16] = qHTS assay to identify small molecule antagonists of the estrogen related receptor (ERR) signaling pathway from Tox21 library (AID 1224848); further: nearly all actives have a fitted effect of over 50% in size
Summary of the method: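 ERR cell line, 2,000 cells/well. 6 h settle, then compound (DMSO) added; 18 h at 37 C; ONE-Glo luminescence after 30 min RT.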

[17] = qHTS assay to identify small molecule agonists of the estrogen related receptor (ERR) signaling pathway from Tox21 library (AID 1224849; calls by dose curve; further: nearly all actives have a fitted effect of over 15% in size); details: ERR reporter cell line, ONE-Glo luciferase, 18 h; at 92.4 µM (top of the series) unless noted
Summary of the method: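 Quantitative HTS in agonist format: NTP ERR cell line, compounds transferred in DMSO after 6 h plating, 18 h incubation at 37 C, ONE-Glo luminescence endpoint.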

[18] = qHTS RealTime-Glo MT Cell Viability Assay in HEK293 cells - 16 hour (AID 1224872)
Summary of the method: (§6)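 Quantitative high-throughput screen of the Tox21 10K library in HEK293: cells and RealTime-Glo reagents plated together, compound added at 5 h, luminescence monitored through 40 h at 37 C.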

[19] = qHTS RealTime-Glo MT Cell Viability Assay in HEK293 cells - 32 hour (AID 1224868)
Summary of the method: as §6

[20] = qHTS RealTime-Glo MT Cell Viability Assay in HEK293 cells - 40 hour (AID 1224874); details: RealTime-Glo luminescence; max response: active compounds read low; further: nearly all actives have a fitted effect of over 50% in size; further: potency means the concentration at half of the fitted maximal effect
Summary of the method: as §5
On the % scale 0 is the no-effect control and ±100 the full control effect.

S=C([S-])NCCNC(=S)[S-].[Mn+2]
inactive: Potency [1] | Potency [2] | Potency [3] | Potency [4] | Potency [5] | Potency [6] | Potency [7] | Potency [8] | Potency [9] | Potency [10] | Potency [11] | Potency [12] | Potency [13] | Potency [14] | Potency [15]

CN1CCC(=C2c3ccccc3Sc3ccccc32)CC1
inactive: Potency [1] | Potency [3] | Potency [16] | activity change, positive = activation [17] 1.79% [at 42.5 µM] | Potency [4] | Potency [5] | Potency [6] | Potency [18] | Potency [8] | Potency [9] | Potency [15]
active: Potency [12] 23.9 µM | Potency [13] 23.9 µM

C=CC1CC2C=CC1C2 (centres undefined)
inactive: Potency [1] | Potency [2] | Potency [3] | Potency [19] | Potency [5] | Potency [6] | Potency [7] | Potency [18] | Potency [8] | max response [20] 2.72% | Potency [9] | Potency [10] | Potency [11] | Potency [12] | Potency [13] | Potency [14] | Potency [15]

CC1=CC[C@H](C(C)C)C=C1
inactive: Potency [1] | Potency [2] | Potency [3] | Potency [19] | Potency [5] | Potency [6] | Potency [7] | Potency [18] | Potency [8] | max response [20] -3.46% | Potency [9] | Potency [11] | Potency [12] | Potency [13] | Potency [14] | Potency [15]

CCCCCCCCCCO[C@@H]1O[C@H](CO)[C@@H](O)[C@H](O)[C@H]1O
inactive: Potency [1] | Potency [2] | Potency [3] | Potency [4] | Potency [5] | Potency [6] | Potency [18] | Potency [8] | Potency [10] | Potency [11] | Potency [12] | Potency [14]

CCCCc1nc2cccnc2n1Cc1ccc(-c2ccccc2-c2nnn[nH]2)cc1
active: Potency [14] 21.9 µM
inactive: Potency [1] | Potency [2] | Potency [3] | Potency [4] | Potency [5] | Potency [6] | Potency [7] | Potency [8] | Potency [9] | Potency [10] | Potency [11] | Potency [12] | Potency [13] | Potency [15]

CCCCCCCCCCCCCCCCOS(=O)(=O)O
active: Potency [7] 21.3 µM | Potency [9] 19 µM | Potency [15] 21.3 µM
inactive: Potency [1] | Potency [2] | activity change, positive = activation [17] -16% [at 42.5 µM] | Potency [4] | Potency [19] | Potency [5] | Potency [6] | Potency [18] | Potency [8] | max response [20] -27.5% | Potency [11] | Potency [14]

COC(=O)c1ccc(I)cc1S(=O)(=O)NC(=O)Nc1nc(C)nc(OC)n1
inactive: Potency [2] | Potency [3] | Potency [4] | Potency [19] | Potency [5] | Potency [6] | Potency [7] | Potency [18] | Potency [8] | max response [20] 0.658% | Potency [9] | Potency [10] | Potency [11] | Potency [12] | Potency [13] | Potency [14] | Potency [15]

CN(C)c1ccc(/C=C/c2ccc([N+](=O)[O-])cc2)cc1
inactive: activation [2] -1.48% [at 7.01 µM] | activity change, negative = cytotoxicity [3] -2.45% [at 14 µM] | activity change, negative = cytotoxicity [4] -7.57% [at 6.97 µM] | activity change, negative = cytotoxic [19] -5.7% [at 6.97 µM] | activity change, negative = cytotoxic [6] -1.99% [at 6.97 µM] | activity change, negative = cytotoxicity [18] -4.94% [at 6.97 µM] | viability change, negative = cytotoxic [8] -4.05% [at 6.97 µM] | max response [20] -4.38% | activity change, negative = cytotoxic [11] -4.75% [at 6.97 µM] | cytotoxicity [12] 17.5% [at 6.97 µM] | cytotoxicity increase [13] 16.3% [at 6.97 µM] | activity change, negative = cytotoxicity [14] -5.79% [at 6.97 µM] | cytotoxicity increase [15] 15.1% [at 6.97 µM]

Cc1cccc(C)c1NC(=O)CN(CC(=O)O)CC(=O)O
inactive: Potency [2] | Potency [3] | Potency [4] | Potency [19] | Potency [5] | Potency [6] | Potency [7] | Potency [18] | Potency [8] | max response [20] 5.56% | Potency [9] | Potency [11] | Potency [12] | Potency [14] | Potency [15]

CCOc1ccc(O)cc1
active: Potency [20] 11 µM
inactive: Potency [2] | Potency [3] | Potency [4] | Potency [5] | Potency [6] | Potency [7] | Potency [8] | Potency [9] | Potency [10] | Potency [11] | Potency [12] | Potency [13] | Potency [14] | Potency [15]

CN1Cc2cc(C(=O)N3CCC(C4CCNCC4)CC3)ccc2NC(CC(=O)O)C1=O (centres undefined)
inactive: Potency [2] | Potency [3] | Potency [16] | activity change, positive = activation [17] 1.47% [at 42.5 µM] | Potency [19] | Potency [5] | Potency [6] | Potency [7] | Potency [18] | Potency [8] | max response [20] 5.98% | Potency [9] | Potency [10] | Potency [11] | Potency [12] | Potency [13] | Potency [14] | Potency [15]

COc1cc(Cl)ccc1Oc1ccc(Cl)cc1Cl
inactive: Potency [2] | Potency [16] | Potency [4] | Potency [19] | Potency [5] | Potency [6] | Potency [7] | Potency [8] | max response [20] -24.6% | Potency [11] | Potency [12] | Potency [13] | Potency [14] | Potency [15]
active: Potency [3] 97.9 µM

CN1C[C@H]2c3ccccc3Oc3ccc(Cl)cc3[C@@H]2C1
inactive: Potency [2] | Potency [3] | Potency [16] | activity change, positive = activation [17] -3.7% [at 42.5 µM] | Potency [19] | Potency [5] | Potency [6] | Potency [7] | Potency [18] | Potency [8] | max response [20] -21.8% | Potency [9] | Potency [11] | Potency [15]
active: Potency [13] 26.8 µM

CCOC(=O)C1=C[C@]2(CC)CCCN3CCc4c(n1c1ccccc41)[C@@H]32
inactive: Potency [2] | Potency [3] | Potency [4] | Potency [5] | Potency [6] | Potency [7] | Potency [18] | Potency [8] | max response [20] -21.2% | Potency [9] | Potency [11] | Potency [14] | Potency [15]
